MITF primary: human MITF inhibition, primary screen | O75030 | AlphaScreen MITF homodimerization, bead proximity signal | inhibition, % at 2.6 µM | 0.91% of 650,000 active | AID 1259374; in the data active = inhibition above about 50%;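 also: 0% = vehicle wells with protein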
FBW7 act: activators of human E3 ligase FBW7 | AlphaScreen FBW7–phospho-cyclin E peptide binding, activator screen | normalized activity (activation), % at 26.1 µM | 0.13% of 650,000 active | AID 1259310; in the data active = normalized activity above about 1.9%;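 also: purified mutant Fbw7 with reduced substrate affinity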
GPR151 activ: human GPR151 activation; Q8TDV0; PathHunter beta-arrestin GPR151 cells, luminescence; activation, % at 11.2 µM; 1% of 650,000 active; AID 1508602; in the data active = activation above about 4.9%;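 also: 0% = median of compound wells and 100% = cells with positive control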
Target sequence (Q8TDV0 whole entry, looked up): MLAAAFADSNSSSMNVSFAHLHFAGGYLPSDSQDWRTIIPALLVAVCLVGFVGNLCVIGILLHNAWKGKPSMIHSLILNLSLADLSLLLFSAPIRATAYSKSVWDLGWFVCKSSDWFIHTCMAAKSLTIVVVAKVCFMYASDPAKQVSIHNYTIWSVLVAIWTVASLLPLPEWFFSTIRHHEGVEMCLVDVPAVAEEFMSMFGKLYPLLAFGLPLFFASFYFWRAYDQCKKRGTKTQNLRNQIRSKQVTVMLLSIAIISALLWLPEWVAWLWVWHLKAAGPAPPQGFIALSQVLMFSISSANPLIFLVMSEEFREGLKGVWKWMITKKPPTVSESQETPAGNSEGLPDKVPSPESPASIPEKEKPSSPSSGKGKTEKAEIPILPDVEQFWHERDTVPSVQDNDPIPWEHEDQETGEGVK
TEAD-YAP inh: TEAD-YAP interaction inhibition; HEK-TIYL cells, TEAD-Gal4/YAP UAS-luciferase luminescence; 1.4% of 640,000 active; inhibition, % at 9.12 µM; in the data active = inhibition above about 32%;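 also: 0% = median of test compound wells and 100% = reference inhibitor wells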
Numbers without * were called inactive; . = no result given. An excerpt weighted towards active compounds, which were near 3.4% of everything screened.

SMILES	MITF primary	FBW7 act	GPR151 activ	TEAD-YAP inh
COc1ccc2nc(NC(=O)c3sc4nc(C)cc(C)c4c3N)sc2c1	4	1	1	35*
CC1(C)CC(=O)C2=C(C1)OC(N)=C(C#N)C2c1cc(C(C)(C)C)c(O)c(C(C)(C)C)c1 (configuration not stated)	11	0	1	80*
N#Cc1c(N2CCCCC2)nc(-c2ccco2)c2c1CCCC2	16	0	0	14
Clc1ccc(-n2ncc3c(N4CCCCC4)ncnc32)cc1	-10	0	-1	96*
Oc1c(C(c2ccc(Br)cc2)N2CCOCC2)ccc2cccnc12 (configuration not stated)	9	0	0	73*
COc1cc(CN2CCC(C(=O)N3CCCC(C)C3)CC2)ccc1O (configuration not stated)	24	0	2	5
O=C(Nc1ccc(N2CCOCC2)cc1)c1ccco1	9	0	-5	62*
COc1ccc(C(=O)Nn2c(SCC(=O)N3CCN(c4ccccc4)CC3)nc3ccccc3c2=O)cc1	-5	0	1	77*
C[C@H]1O[C@@H](O[C@H]2[C@@H](O)C[C@H](O[C@H]3[C@@H](O)C[C@H](O[C@H]4CC[C@]5(C)C6CC[C@]7(C)[C@@H](C8=CC(=O)OC8)CC[C@]7(O)C6CC[C@@H]5C4)O[C@@H]3C)O[C@@H]2C)C[C@H](O)[C@@H]1O (some centres not stated)	24	0	4	99*
COc1ccc(-c2nc(CCn3c(C)nc4ccccc43)no2)cc1	-8	0	2	38*
CCCCn1c(=O)c2c(nc3n(Cc4ccc(OC)cc4)c(C)cn23)n(C)c1=O	11	1	0	3
Clc1cccc(-n2nnnc2C(c2ccccc2Cl)N2CCCCC2)c1 (configuration not stated)	-3	0	3	4
O=C(Nc1cc(C(=O)N2CCCC2)ccc1N1CC2CC(C1)c1cccc(=O)n1C2)c1cccnc1 (configuration not stated)	10	0	1	-21
Cc1sc2nc(C(C)C)n3c(=S)[nH]nc3c2c1C	-5	0	-9	55*
COc1cncc(-c2cnc3c(Nc4cc(OC)c(OC)c(OC)c4)nccn23)c1	28	0	1	57*
CC1=C(C(=O)Nc2ccc(Br)cc2)C(c2ccc(O)cc2)NC(=O)N1 (configuration not stated)	24	2.8*	-2	-5
CCc1c(C)sc(NC(=O)C2CC2c2ccccc2)c1C(N)=O (configuration not stated)	9	0	4	33*
CCOC(=O)C(OC(=O)c1ccc2ncsc2c1)c1ccccc1 (configuration not stated)	6	0	-1	-1
COc1cccc(C(=O)OCCN(C)Cc2ccccc2)c1	11	0	-1	-2
OCC1CCCN1c1nc(NCc2nc3ccccc3[nH]2)c2ncn(-c3ccccc3)c2n1 (configuration not stated)	9	0	1	48*
Cc1cccn2c(CN3CCOCC3)c(C(=O)N3CCCCC3)nc12	8	0	0	-13
CSc1ccccc1C(=O)Nc1nc(-c2ccc(C#N)cc2)cs1	-7	0	3	-2
CCCCn1c(O)c(C2=c3ccccc3=NC2=O)c2ccccc21	26	0	-2	13
Cc1ccc(-n2c(SCC(=O)Nc3nccs3)nnc2-c2ccccn2)c(C)c1	4	0	2	17
COc1ccc2ncc(S(=O)(=O)c3ccc(C)cc3)c(N3CCC(C(N)=O)CC3)c2c1	0	0	4	9
SMILES	MITF primary	FBW7 act	GPR151 activ	TEAD-YAP inh
CC1(C)CC(=NNC(=O)c2ccncc2)CC(C)(C)N1	-5	0	0	-2
CCCn1c2ccccc2c2nc3cc(OC)c(OC)cc3nc21	-10	3.7*	2	10
CC(C)(C)N=C1NN=C(c2ccc(F)cc2)CS1	-6	0	2	-8
COc1ccc(-c2cnc3c(NCC4CC4)nccn23)cc1	-4	0	0	-46
O=C(NCc1cccnc1)c1cc2cc(C3(O)CCN(Cc4cccs4)CC3)ccc2o1	3	0	0	15
O=C(OCc1cc(=O)oc2cc(O)c(O)cc12)c1cc(Cl)ccc1[N+](=O)[O-]	64*	0	1	6
CC(C)Oc1ccc(-c2cc(C(=O)N/N=C/c3ccccc3O)[nH]n2)cc1	9	0	0	65*
CCCNc1ccc2ncc(-c3ccc(O)c(OC)c3)n2n1	-1	0	0	71*
O=C1C2C3C=CC(C4CC34)C2C(=O)N1c1ccccc1Br (configuration not stated)	-2	0	-1	-11
COCC(C)n1c(C)cc(C(=O)COC(=O)c2oc3ccccc3c2C)c1C (configuration not stated)	5	0	-1	0
O=[N+]([O-])c1ccccc1S(=O)(=O)N1CCN(Cc2ccccc2)CC1	1	0	-1	-11
c1ccc(Oc2nc(NCCN3CCOCC3)c3ncn(-c4ccccc4)c3n2)cc1	20	0	1	34*
COCc1nc2ccccc2n1CCc1noc(-c2ccc(OC)cc2)n1	2	1	3	-2
CCOC(=O)c1cccc(C(=O)NC2=NN(c3ccccc3)C(=O)C2)n1	-25	51*	1	0
CCc1ccc(NC(=O)C(=O)NCC(C)O)cc1 (configuration not stated)	10	0	-1	-35
CCCCCCCCCC(=O)OC(CC(=O)O)C[N+](C)(C)C (configuration not stated)	0	0	2	.
O=C(O)c1ccc(-c2ccc(/C=C3/SC(=Nc4ccccc4)N(c4ccccc4)C3=O)o2)cc1	-2	0	0	-5
O=C(Nc1n[nH]c(=S)s1)C1CC1	-3	0	2	-1
Cc1noc(C)c1-c1nc(Nc2ccc(N3CCOCC3)cc2)c2ncn(Cc3ccc(C(F)(F)F)cc3)c2n1	9	1	-1	32*
CCc1nnc2n1N=C(c1ccc3c(c1)OCCO3)CS2	12	0	0	51*
Cc1ccccc1OCc1nc(N(C)CCN(C)C)c2cc(-c3cn[nH]c3)ccc2n1	13	0	0	22
O=C(CSc1nc2cc(C(=O)NCC3CCCO3)ccc2c(=O)n1Cc1ccco1)NC1CCCC1 (configuration not stated)	-3	0	-1	11
O=C(Cn1cnc2ccccc21)N1CCC(Cn2cccn2)CC1	-7	0	-2	12
O=S(=O)(NCc1ccccn1)c1ccc(Cc2ccc(S(=O)(=O)NCc3ccccn3)cc2)cc1	8	0	0	59*
Cn1cc(-c2ccc3cnc(Nc4ccc(-n5cnc(N6CCOCC6)n5)cc4)nc3c2C2CC2)cn1	3	0	-1	81*
SMILES	MITF primary	FBW7 act	GPR151 activ	TEAD-YAP inh
COc1ccc(CCNC(=O)c2cnc(Nc3ccc(N4CCOCC4)cc3)s2)cc1	-1	0	3	-13
CCCc1ccc(OCC(=O)c2ccc(O)cc2O)cc1	5	0	-7	85*
Cc1ccc(N2C(N)=C(C#N)C(c3cc(Br)cs3)C3=C2CCCC3=O)cc1 (configuration not stated)	3	0	1	34*
CC1=C(C(=O)OC(C)C)C(c2cccs2)C2=C(CC(c3ccccc3)CC2=O)N1 (configuration not stated)	-23	0	-2	42*
COC(=O)c1ccc(-c2ccc(/C=C(\C#N)c3nc(N)c(C#N)c(N)c3C#N)o2)cc1	18	4.7*	0	12
CC(C)n1cnc2c(NC3CCN(Cc4ccccc4)CC3)nc(Nc3ccncn3)nc21	15	0	-3	71*
Cc1c(C(=O)OCC2CCCO2)[nH]c2c1C(=O)CC(c1ccc(F)cc1)C2 (configuration not stated)	-4	0	2	9
O=C(CN1CCN(C2CCCCC2)CC1)Nc1ccc(Br)cc1	5	0	0	10

High-throughput results (PubChem)
